Measurements published in paper PMC5540273 (PLoS ONE, 2017).

How the values were obtained:
Settings in all cases: concentration: 1 μM, replicates: in singlicate; n = 1
NIM1 = test system: T1, NIM1
T1 construct: gene MGC42105

NLK = test system: NLK
OSR1 = test system: T2, OSR1
T2 construct: gene OXSR1

PAK1 = test system: PAK1
PAK2 = test system: PAK2
PAK3 = test system: PAK3
PAK4 = test system: PAK4
PAK6 = test system: PAK6
PAK7 = test system: PAK7
PCTK1 = test system: T3, PCTK1
T3 construct: gene CDK16
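Further: KINOMEscan kinase panel screen.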

Compound	%Inh (NIM1) [%]	%Inh (NLK) [%]	%Inh (OSR1) [%]	%Inh (PAK1) [%]	%Inh (PAK2) [%]	%Inh (PAK3) [%]	%Inh (PAK4) [%]	%Inh (PAK6) [%]	%Inh (PAK7) [%]	%Inh (PCTK1) [%]
Cc1ccc(F)c(C(=O)Nc2cccc(-c3nn4ccccc4c3-c3ccnc(Nc4cccc(F)c4)n3)c2)c1F [GSK361061]	0	77	100	4	21	42	3	0	14	0
Cl.Cl.NCC(C(=O)Nc1cc(Br)c(-c2ccnc3[nH]ccc23)s1)c1ccccc1 (centres unmarked) [GSK1269851]	11	0	36	17	32	27	0	0	51	11
O=C(Nc1cccc(Oc2ccc3nc(NC(=O)C4CC4)cn3n2)c1)c1ccccc1C(F)(F)F	0	37	0	8	6	4	0	9	0	0
NCCCC(NC(=O)c1cc(Br)c(-c2ccnc3[nH]ccc23)s1)c1ccccc1.O=C(O)C(F)(F)F.O=C(O)C(F)(F)F (centres unmarked) [GSK1287544]	15	0	57	2	41	67	2	56	29	10
O=C(Nc1n[nH]c2cc(-c3ccoc3)ccc12)C1CC1 [SB-738481]	100	4	0	0	15	18	0	0	0	61
COc1cccc(NC(=O)NC2CCN(c3ccnc(Nc4cc(OC)c(OC)c(OC)c4)n3)C2)c1 (centres unmarked) [GSK1379763]	15	63	0	0	0	0	0	16	0	6
Cc1ccc(C)c(NC(=O)NC2CCN(c3ccnc(Nc4ccc(F)cc4)n3)C2)c1 (centres unmarked) [GSK1379720]	43	4	0	4	2	14	0	0	0	0
FC(F)(F)c1ccc(/C=C/c2cncnc2Nc2ccc3[nH]c(Cc4ccccc4)nc3c2)cc1 [GW709199]	0	9	0	4	16	0	0	0	0	0
O=C(Nc1n[nH]c2nc(-c3ccc(O)cc3)ccc12)C1CC1 [SB-710363]	0	92.1	0	0	72	0	0	0	11	61
CCS(=O)(=O)c1ccc(OC)c(Nc2nccc(-c3c(-c4cccc(NC(=O)c5c(F)cccc5F)c4)nn4ncccc34)n2)c1 [GSK326180]	7	48	9	0	0	14	0	11	3	2
Cc1occc1-c1ncc(OC[C@@H](N)Cc2c[nH]c3ccccc23)cc1-c1ccc2[nH]nc(C)c2c1.O=C(O)C(F)(F)F [GSK682037]	33	39	8	97.5	68	32	2	15	36	0
COC(=O)Nc1nc2cc(Oc3ccc(NC(=O)Nc4cc(C(F)(F)F)ccc4F)cn3)ccc2[nH]1.Cl.Cl [GW681170]	27	30	0	0	0	9	0	0	0	0
CN1CCN(Cc2cccc(-c3ccc4c(Nc5ccc(Oc6ccccc6)cc5)ccnc4c3)c2)CC1 [GW578342]	22	41	4	16	0	29	0	0	0	0
CN1CCN(CCCNc2nccc(-c3c(-c4ccc(F)cc4)nn4cc(C(F)(F)F)ccc34)n2)CC1 [GW621581]	0	55	6	8	7	30	0	0	0	0
CCCCc1nn2ncccc2c1-c1ccnc(Nc2ccc(N3CCN(C)CC3)cc2)n1 [GW684941]	47	54	12	23	0	0	0	48	1	26
CCc1ccc(-c2ccc3c(c2)-c2c(cnn2C)S(=O)(=O)N3C)cc1	0	11	0	0	2	0	1	9	0	0

Compound	%Inh (NIM1) [%]	%Inh (NLK) [%]	%Inh (OSR1) [%]	%Inh (PAK1) [%]	%Inh (PAK2) [%]	%Inh (PAK3) [%]	%Inh (PAK4) [%]	%Inh (PAK6) [%]	%Inh (PAK7) [%]	%Inh (PCTK1) [%]
COc1cc2c(cc1OCCN1CCNCC1)ncc1c3ccc(C#N)cc3[nH]c21	66	0	20	0	4	0	0	8	0	16
C[C@@H](Oc1cc(-n2cnc3cc(-c4ccnc(NCCS(C)(=O)=O)c4)ccc32)sc1C(N)=O)c1ccccc1Cl [GSK907232]	69	14	20	6	32	26	0	0	0	7
Nc1ncc(-c2ccc3nccc(-c4ccncc4)c3c2)cc1S(=O)(=O)N1CCOCC1 [GSK1627798]	0	0	0	9	20	5	0	0	0	3
Nc1ncc(-c2cccnc2)c2scc(-c3ccc4c(c3)CCN4C(=O)Cc3ccccc3)c12 [GSK683281]	11	47	19	18	19	62	18	0	7	1
COc1ccc(CNC(=O)NC2CCN(c3ccnc(Nc4ccc(F)cc4)n3)CC2)cc1 [GSK1379788]	8	0	0	0	0	6	0	0	2	0
Nc1n[nH]c2cnc(-c3ccccc3)cc12 [SB-642124]	29	31	12	21	15	34	0	0	6	11
COc1cccc(C(=O)Nc2cccc(Oc3ccc4nc(NC(=O)C5CC5)cn4n3)c2)c1	0	0	0	17	26	23	18	15	0	0
COc1cc(Nc2nccc(N3CCC(NC(=O)Nc4cccc(C(C)=O)c4)C3)n2)cc(OC)c1OC (centres unmarked) [GSK1379753]	11	21	6	0	0	100	0	7	13	10
c1ccc(-c2cnc3nccnn23)cc1 [AH20685]	0	0	0	13	20	2	0	0	0	7
O=C(O)C(F)(F)F.O=C(O)C(F)(F)F.O=c1[nH]ccc2nc(N[C@@H]3CCCNC3)nc(Nc3ccc(S(=O)(=O)N4CCOCC4)cc3)c12 [GSK2177277]	95.7	0	92.1	99.9	99.3	100	99.6	97.9	99.9	99.9
CC(C)c1nc(-c2cccc(NS(=O)(=O)c3c(F)cccc3F)c2F)c(-c2ccnc(Nc3ccc(N4CCOCC4)nc3)n2)s1 [GSK2008607]	1	97.5	0	27	18	93.3	0	9	20	99.5
Cc1ccc(C(=O)Nc2ccc(Nc3ccnc4cc(-c5nccs5)ccc34)cc2O)cc1.Cl [GW494702]	19	0	6	0	0	9	1	0	0	0
O=C(Nc1ccccc1F)NC1CCN(c2ccnc(Nc3ccc(F)cc3)n2)CC1 [GSK1379800]	32	12	0	1	0	0	0	0	0	0
CN(C)S(=O)(=O)c1cc(-c2ccc3nccc(-c4cccc(S(N)(=O)=O)c4)c3c2)cnc1N [GSK1669921]	11	4	0	7	21	39	1	3	0	5
Cl.Cl.NCC(NC(=O)c1cc(-c2ccccc2)c(-c2ccnc3[nH]ccc23)s1)c1ccccc1 (centres unmarked) [GSK1321561]	50	55	15	4	0	30	0	12	44	7
CN(c1ccc(NC(=O)Nc2cc(C(F)(F)F)ccc2F)cc1)c1ccnc(Nc2ccc(S(N)(=O)=O)cc2)n1 [GW809893]	0	78	6	2	11	23	2	10	0	69
